Rows were chosen to be rich in hits. Some 3.5% of all compounds tested hit in one or more screens of this group.
MITF inh – human MITF inhibition, primary screen; O75030; AlphaScreen MITF homodimerization, bead proximity signal; inhibition, % at 2.6 µM; hit rate 0.91% among 650,000; in the data active means inhibition above about 50%
FBW7 act – activators of human E3 ligase FBW7. hit rate 0.13% among 650,000. normalized activity (activation), % at 26.1 µM. Q969H0. AlphaScreen FBW7–phospho-cyclin E peptide binding, activator screen; in the data active means normalized activity above about 1.9%;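 further: purified mutant Fbw7 with reduced substrate affinity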
Target sequence (Q969H0 whole entry, looked up): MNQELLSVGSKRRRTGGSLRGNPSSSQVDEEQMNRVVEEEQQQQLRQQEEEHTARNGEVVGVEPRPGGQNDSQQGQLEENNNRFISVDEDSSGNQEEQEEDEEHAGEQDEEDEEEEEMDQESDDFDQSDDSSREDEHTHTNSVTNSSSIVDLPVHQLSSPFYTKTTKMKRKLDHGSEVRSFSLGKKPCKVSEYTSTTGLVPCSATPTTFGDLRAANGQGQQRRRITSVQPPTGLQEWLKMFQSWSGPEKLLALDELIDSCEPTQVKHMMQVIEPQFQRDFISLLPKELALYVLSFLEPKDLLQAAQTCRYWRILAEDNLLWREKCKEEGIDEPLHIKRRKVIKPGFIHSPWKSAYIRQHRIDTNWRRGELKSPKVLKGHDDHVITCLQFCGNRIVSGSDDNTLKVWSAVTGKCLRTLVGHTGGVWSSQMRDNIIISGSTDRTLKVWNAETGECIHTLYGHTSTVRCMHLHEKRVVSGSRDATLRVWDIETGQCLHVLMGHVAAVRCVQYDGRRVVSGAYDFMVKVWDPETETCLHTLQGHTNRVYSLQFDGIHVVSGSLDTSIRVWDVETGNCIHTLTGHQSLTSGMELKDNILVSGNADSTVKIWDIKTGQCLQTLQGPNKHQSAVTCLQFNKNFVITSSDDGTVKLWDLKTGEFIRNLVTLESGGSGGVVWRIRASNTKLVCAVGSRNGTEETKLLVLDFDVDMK
GPR151 ag – activators of human GPR151 | PathHunter beta-arrestin GPR151 cells, luminescence | activation, % at 11.2 µM | hit rate 1% among 650,000 | AID 1508602; in the data active means activation above about 4.9%
TEAD-YAP inh – TEAD-YAP interaction inhibition. inhibition, % at 9.12 µM. AID 1259422. hit rate 1.4% among 640,000. HEK-TIYL cells, TEAD-Gal4/YAP UAS-luciferase luminescence; in the data active means inhibition above about 32%
MITF inh conf – confirmation of human MITF inhibitors; shares compounds with MITF inh; AlphaScreen MITF homodimerization, biotin/His-MITF beads; inhibition, % at 2.6 µM; hit rate 16% among 4,700; AID 1259372;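 active means inhibition above a cutoff derived from the DMSO control wells, cut at about 28% in these data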;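 further: inhibitors lower the bead chemiluminescence by keeping MITF from dimerizing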
AlphaScreen DR – counter-screen: compounds optically interfering with AlphaScreen; IC50, µM; hit rate 6% among 480; shares compounds with MITF inh; AID 1259373; AlphaScreen optical interference counterscreen, cell-free; call rule not given here
AS interf ctr – AlphaScreen optical interference, counter-screen | shares compounds with MITF inh | LysRS AlphaScreen counterscreen, signal interference, triplicate | inhibition, % at 2.6 µM | hit rate 7.6% among 4,700;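 active means inhibition above a cutoff derived from the DMSO control wells, cut at about 30% in these data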
Of the large screens only hits and unclear results are named; the others gave an inactive call (follow-up assays come after a bar, where shown).

CCCn1c(-c2ccc(OC)cc2)nc2c(c(=O)c3ccccc3n2C)c1=O	MITF inh 90.0 | MITF inh conf inactive | AS interf ctr inactive
Cc1oc(C)c(C(=O)O)c1COc1ccccc1C(=O)O	MITF inh 51 | MITF inh conf inactive | AS interf ctr inactive
O=C(Nc1cccc(OC(=O)c2cc(S(=O)(=O)N3CCCCCC3)ccc2Cl)c1)c1ccccc1	none
COc1cc(CN2CCN(Cc3ccccc3C(F)(F)F)CC2)cc(OC)c1OC	MITF inh 73 | MITF inh conf inactive | AS interf ctr inactive
O=c1c2ccccc2nc(SCc2ccc(Cl)cc2)n1Cc1ccc2c(c1)OCO2	none
O=C(CCCCC1SCC2NC(=O)NC21)NC1(c2ccc(F)cc2)CCCC1 (stereo not drawn)	MITF inh 109 | MITF inh conf 88 | AlphaScreen DR 4.3 | AS interf ctr inactive
Nc1cc2c3c(cc(N)cc3c1)C(=O)N(O)C2=O	MITF inh 106 | MITF inh conf 111 | AS interf ctr 94
Cc1sc2ncnc(NCc3ccc(Cl)cc3)c2c1C	none
COc1cc(OC)c(OC)cc1CN1CCN(CC2CC=CCC2)CC1 (stereo not drawn)	MITF inh 51 | MITF inh conf inactive | AS interf ctr inactive
Cc1nc2ccc(Cl)cn2c1C(=O)NN=C1CCCCC1	none
COc1ccc(N2C(=O)CSC2c2cccc(F)c2)c(OC)c1 (stereo not drawn)	none
C/C=C/c1ccc(OCCOCCNC(C)CC)c(OC)c1 (stereo not drawn)	MITF inh 70.3 | MITF inh conf inactive | AS interf ctr inactive
O=C(Cc1ccccc1)n1nc(-c2cccnc2)nc1NCc1cccs1	MITF inh 57 | MITF inh conf inactive | AS interf ctr inactive
COCCn1nnnc1C(c1ccc(Cl)cc1)N1CCSCC1 (stereo not drawn)	MITF inh 66 | MITF inh conf inactive | AS interf ctr inactive
Cc1cccc(C(=O)Nc2cc(C)nn2-c2nc(C)cc(=O)[nH]2)c1	none
COc1ccc(CN2CCCC(C(=O)N3CCCC3)C2)c(OC)c1OC (stereo not drawn)	MITF inh 93 | MITF inh conf inactive | AS interf ctr inactive
COc1cccc2sc(Nc3nnc(-c4ccccc4)o3)nc12	none
O=C(Nc1cnc2ccccc2c1)c1ncoc1-c1ccccc1C(F)(F)F	none
O=C(CSc1nc2[nH]ncc2c(=O)n1-c1ccc(Br)cc1)NCc1cccs1	MITF inh 54 | MITF inh conf inactive | AS interf ctr inactive
O=C(NC1CCN(Cc2ccccc2)CC1)c1ccc2nc(-c3cccs3)sc2c1	MITF inh 52 | MITF inh conf 60 | AlphaScreen DR inactive | AS interf ctr inactive
CC1(C)CC(=O)C(/C=N/Nc2n[nH]c(=O)[nH]c2=O)=C(O)C1	MITF inh 95 | MITF inh conf 34 | AS interf ctr 98
O=c1c2c3c(sc2nc2c4ccccc4c4nnnn4n12)CCCC3	none
OCCN(Cc1ccccc1)Cc1ccc(C(F)(F)F)cc1	MITF inh 52 | MITF inh conf inactive | AS interf ctr inactive
CCCCOc1ccc(C(=O)N/C(=C/c2ccco2)C(=O)O)cc1	MITF inh 51 | MITF inh conf 64 | AlphaScreen DR inactive | AS interf ctr inactive
CCOC(=O)CC(=O)CSc1nn2c(=O)c(C)nnc2s1	MITF inh 53 | MITF inh conf inactive | AS interf ctr 37
CSc1nc2sc3c(c2c(=O)n1CCc1ccccc1)CC(C)(C)OC3	none
CC(C)(C)C1CCc2c(sc3nc(Cc4ccccc4)[nH]c(=O)c23)C1 (stereo not drawn)	none
Cc1n[nH]c(=S)n1/N=C/c1ccccc1F	MITF inh 70 | MITF inh conf inactive | AS interf ctr inactive
Oc1ccc(CNc2ccccc2F)c2cccnc12	MITF inh 68 | MITF inh conf 70 | AS interf ctr 100
CCOC(=O)c1cnc2cccc[n+]2c1Cl	none
COc1cccc(CN2CCN(CC3CC=CCC3)CC2)c1OC (stereo not drawn)	MITF inh 81 | MITF inh conf inactive | AS interf ctr inactive
Cc1cc(C)n2nc(NCc3cccs3)nc2n1	none
C=CC1=C(C)C2=Cc3c(C=C)c(C)c4[n]3[Sn+2][n]3c(c(C)c(CCC(=O)O)c3=CC3=NC(=C4)C(C)=C3CCC(=O)O)=CC1=N2	MITF inh 55 (no result: TEAD-YAP inh) | MITF inh conf 62 | AlphaScreen DR inactive | AS interf ctr inactive
CC(=O)Oc1ccc2c(=O)c(-c3ccc4c(c3)OCCO4)c(C)oc2c1	none
CC1CN(c2nc(-c3ccc(F)cc3)cs2)CC(C)O1 (stereo not drawn)	none

Compound activity as filed in PubChem.
